# Compound activity as filed in PubChem.
# DRD3 agonist = qHTS of D3 Dopamine Receptor Agonist: qHTS | 410,000 compounds, 0.58% hits | D(3) dopamine receptor (Homo sapiens), P35462 | max activation, % | D3R DiscoveRx beta-arrestin cells, luminescence, 90 min | AID 652048, 2013; in the data active = max activation above about 30%; note: 0% is about no effect
# Target sequence (P35462 whole entry, looked up): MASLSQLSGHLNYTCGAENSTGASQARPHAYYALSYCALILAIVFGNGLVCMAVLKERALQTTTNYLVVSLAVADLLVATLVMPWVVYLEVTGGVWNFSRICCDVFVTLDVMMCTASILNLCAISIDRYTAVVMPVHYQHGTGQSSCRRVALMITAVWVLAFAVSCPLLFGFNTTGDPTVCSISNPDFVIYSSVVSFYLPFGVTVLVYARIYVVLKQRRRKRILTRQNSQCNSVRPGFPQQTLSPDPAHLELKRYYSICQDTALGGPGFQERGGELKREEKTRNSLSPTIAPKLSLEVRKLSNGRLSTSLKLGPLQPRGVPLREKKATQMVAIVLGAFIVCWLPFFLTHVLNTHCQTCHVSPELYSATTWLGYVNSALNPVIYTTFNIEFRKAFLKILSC
#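 Cells at 1500/well, incubated overnight, then treated with pinned compounds (dopamine as control) for 90 min at 37 degrees C. DiscoveRx reagent added for 30 - 60 minutes at room temperature; luminescence read.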
# Integrin act MD = qHTS for Activators of Integrin-Mediated Alleviation for Muscular Dystrophy | alpha7betagal myoblasts, beta-gal FDG fluorescence, 48 h | 350,000 compounds, 0.064% hits | Potency, µM (series often up to 38.3 µM), inactives show top-dose activation, usual class: activators;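 note: potency is the fitted concentration of half-maximal effect; 100% = response of the positive control SU9516; nearly all actives have a fitted effect of over 60% in size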
#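 alpha7betagal+/- myoblasts (passage 13, 250/well) treated 48 h at 37C with compounds at 1:260 dilution of DMSO stock. Lysed, then beta-galactosidase activity read as FDG fluorescence (ex 480/em 540) after 30 min, with pre-read for autofluorescence.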
# S2 tox = Viability Counterscreen for Primary qHTS for Inhibitors of ATXN expression. S2 cells (HEK-293 line with an ATXN2-luciferase reporter) viability, CellTiter-Fluor protease fluorescence, 24 h. Potency, µM (doses to about 56.7 µM), most hits filed as cytotoxic. 400,000 compounds, 0.49% hits; note: potency is the fitted concentration of half-maximal effect; nearly all actives have a fitted effect of over 40% in size
# IL-1B inflam inh = qHTS for Inhibitors of Inflammasome Signaling: IL-1-beta AlphaLISA Primary Screen; THP-1 LPS/ATP IL-1B secretion, AlphaLISA, 16 h; active compounds read low; 360,000 compounds, 4.7% hits; AID 743279, 2014; activity change, % at 57.5 µM; in the data active = activity change below about -50%; inconclusive = mostly about -30% to -49%; note: % is set by controls: 0 for no effect and ±100 for the full control effect
#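 Secreted IL-1B measured by AlphaLISA bead assay after 16 h compound exposure of THP-1 cells; compounds (final up to 57.5 uM) added 1 h before LPS (250 ng/mL) and ATP (1.25 mM) stimulation; lower signal means less secretion.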
# DRD3 antagonist = qHTS of D3 Dopamine Receptor Antagonist: qHTS. D(3) dopamine receptor (Homo sapiens), P35462. max response, negative = inhibition, %. D3R cells, DiscoveRx beta-arrestin luminescence, antagonist mode; active compounds read low. 360,000 compounds, 2.5% hits; in the data active = max response below about -50%; inconclusive = no clear call, values can overlap the other calls; note: % is set by controls: 0 for no effect and ±100 for the full control effect
#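 Cells expressing the human receptor were seeded at 1500 cells/well, incubated overnight at 37 degrees C in 5% CO2, then exposed to library compounds with dopamine controls for 90 minutes at 37 degrees C before luminescent detection.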
# ATXN2 expr inh = Primary qHTS for Inhibitors of ATXN expression. HEK-293 ATXN2-luciferase reporter, luminescence, 24 h. Potency, µM (titrated, usually from 57 µM), for the others: top-dose activity change, negative = inhibition, actives largely listed as inhibitors. 360,000 compounds, 0.72% hits; note: potency is the fitted concentration of half-maximal effect; % is set by controls: 0 for no effect and ±100 for the full control effect; nearly all actives have a fitted effect of over 55% in size
#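 qHTS (up to 57 uM final) was run with 24 h compound exposure of reporter cells at 37 °C. Each well was multiplexed: SteadyGlo luminescence measured ATXN2-luciferase expression after a fluorogenic Gly-Phe-AFC viability readout (25 uM final).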
# An asterisk follows results filed as active; i = inactive; ? = inconclusive; / = no result shown; [ ] = another dose, or the depositor's remark. A selection: hits, their analogues and other compounds. The true share with any hit is near 7%. Unless noted, calls come from the whole dose curve; as a rule, active = well fitted curve in the direction sought with a large enough effect; inconclusive = small, poorly fitted or top-dose-only effect, or another doubt; inactive = no such curve, though single readings can be large; an effect the other way counts as inactive or inconclusive.
SMILES,DRD3 agonist,Integrin act MD,S2 tox,IL-1B inflam inh,DRD3 antagonist,ATXN2 expr inh
CCCCc1c(-c2ccccc2OC)ncn1CCc1ccccc1Cl,-1,/,?,-62*,1,-2%
COc1ccc(/C=N/OCC(=O)Nc2cc(C)on2)cc1OC,30*,0%,?,-4,18,2%
CC(CN1CCOCC1)OC(=O)C(c1ccccc1)c1ccccc1 (stereo not given),2,21%,i,19,1,1%
Fc1ccc(-[n+]2nc(Nc3ccccc3)sc2-c2c3ccccc3cc3ccccc23)cc1,-19,-45%,11µM*,-89*,-63*,25µM*
Cc1c(/C=N/NC(=O)c2ccccc2O)c2ccccn2c1C(=O)c1ccc(F)cc1,31*,1%,i,-88*,13,?
O=C(NNC(=O)c1ccc(Cl)cc1Cl)Nc1ccccc1,2,3%,i,-19,-16,2%
CCOc1cccc(OCCCNCCCOC)c1,-5,-6%,i,14,-59*,3%
COc1ccc(C(=O)/C=C/c2cn(CC(O)CN3CCOCC3)c3ccccc23)cc1 (stereo not given),-4,-7%,i,-93*,10,-1%
CN(C)S(=O)(=O)c1ccc(Cl)c(NC(=O)COC(=O)c2cc(-c3ccccc3)nc3ccccc23)c1,36*,0%,?,34,3,-1%
CCC(C)(C)n1nnnc1CN(Cc1cc2cc(OC)ccc2[nH]c1=O)C1CCCC1,3,-14%,?,-53*,-8,-2%
CN(CC(=O)Nc1ccc(Cl)cc1)CC(=O)Nc1ccc(F)c(F)c1F,-16,2%,i,-60*,22,-13%
O=C(COc1ccc2ccc(=O)oc2c1)NCc1ccccn1,10,-13%,i,0,18,/
CCCCC(=O)NC(=S)NNC(=O)CC#N,-2,0%,i,1,-13,0%
CCc1nc2c(OCC3CCCCC3)cccn2c1N(C)C(=O)c1ccccc1F,-4,/,?,-18,-57*,?
OC(COc1ccc(Cl)cc1)CN1CCCCC1 (stereo not given),-20,15%,i,0,-55*,2%
COc1ccc(/C=N/NC(=O)c2ccc(NC(=O)c3ccccc3Br)cc2)cc1,2,25%,i,-56*,-21,-34%
CCn1c(C)c(C)c2cc(C(=O)NCCN3CCCCCC3)ccc21,-18,-55%,i,-29,-81*,-14%
CCc1nc2c(OCc3ccc(Cl)cc3)cccn2c1N(C)C(=O)c1ccccc1F,-2,/,?,1,-23,?
COc1ccc(N/C(N)=N/c2nc(C)cc(C)n2)cc1,2,5%,?,82,17,/
O=C(c1ccccc1F)N1CCN(Cc2ccc3c(c2)OCO3)CC1,-12,23%,i,-67*,-67*,-25%
Cc1ccc(CN2CCC(C(=O)Nc3cccc(-c4cccc(F)c4)c3)CC2)o1,-3,-30%,i,-1,0,/
CC1(Oc2ccc(Cl)cc2)CCN(Cc2ccc(-c3ccccn3)cc2)C1 (stereo not given),-9,/,?,16,-121*,-12%
COc1ccc(-n2c(SCC(=O)NCC3CCCO3)nc3c([nH]c4ccccc43)c2=O)cc1 (stereo not given),-6,4%,i,18,-10,10%
O=C(COC(=O)/C=C/c1ccc2ccccc2n1)NNC(=O)c1ccc([N+](=O)[O-])cc1,-3,-40%,i,-53*,3,10%
Cc1c(Cl)cccc1NC(=S)N1CCN(Cc2ccccc2)CC1,-5,-44%,/,0,-13,/
SMILES,DRD3 agonist,Integrin act MD,S2 tox,IL-1B inflam inh,DRD3 antagonist,ATXN2 expr inh
COC(=O)Cc1ccc(NC(=S)Nc2ccc(N3CCOCC3)cc2)cc1,-3,9%,i,22,13,-1%
NS(=O)(=O)c1cc(-c2nn[nH]n2)c(NCc2cccs2)cc1Cl,-7,/,i,/,/,18%
COC(=O)C1OC(OC2CC[C@]3(C)C(CC[C@@]4(C)[C@@H]3CC=C3[C@@H]5CC(C)(C)CC[C@]5(C(=O)OC5OC(CO)C(O)C(O)C5O)CC[C@]34C)C2(C)C)C(O)C(O)C1O[C@H]1OCC(O)C(O)C1O (stereo not given in full),-19,9%,i,-56*,-3,-32%
O=C(NCc1nc2ccccc2n1Cc1ccccc1Cl)c1ccccc1,-21,/,/,/,/,/
N#Cc1c(NC(=O)/C=C/c2ccco2)sc2c1CCCC2,-7,26%,i,2,-60*,135%
CC(NC(=O)/C(C#N)=C/c1ccc(C(=O)O)cc1)c1ccccc1 (stereo not given),-5,7%,i,13,-14,-11%
CCc1cc2c(=O)[nH]c(CC(N)=O)nc2s1,11,22%,i,-66*,-7,-4%
CS(=O)(=O)c1sc2nc(-c3cccs3)cc(-c3ccccc3)c2c1N,-3,5%,i,-72*,?,-2%
C[C@H](c1ccccc1)N1C[C@H](COCc2ccccc2)Oc2cc(N3CC[C@H](N(C)C)C3)ccc2S1(=O)=O,-2,/,16µM*,-22,3,?
O=[N+]([O-])c1cc(/C=N/Nc2nc3ccccc3[nH]2)c(O)cc1O,-11,2%,i,61,-65*,-20%
CCN(C(=O)CCc1nc(-c2ccc(C)cc2)no1)c1cc(C)ccc1C,-25,/,i,/,/,-20%
c1ccc(-c2ccccc2OCCOCCN2CCc3ccccc3C2)cc1,-25,-34%,i,-75*,-93*,-13%
O=C(CCNS(=O)(=O)c1cccs1)NCc1cccs1,-9,-27%,i,6,-8,-8%
O=C(c1ccc(-c2ccc(Cl)cc2Cl)o1)N1CCOCC1,0,34%,?,-4,4,/
CCOC(=O)c1c(C)oc2ncnc(NCCCN3CCN(c4cc(C)ccc4C)CC3)c12,-18,/,?,/,/,-10%
Cc1ccc(CNC(=O)C2CCN(S(=O)(=O)N3CCOCC3)CC2)cc1,40*,-2%,i,12,7,-1%
O=C1C=C(Nc2ccccc2C(=O)O)c2ccccc2C1=O,-8,-14%,i,47,-27,8%
COc1ccccc1CN1CCC(CNS(=O)(=O)c2cc(-c3cc(C)no3)ccc2C)CC1,-3,-13%,i,?,-17,-12%
Clc1ccc(-c2ccc(CNCc3ccccn3)o2)cc1,-22,25%,i,-6,-69*,/
COc1ccc(Cc2nnc(NC(=O)c3cccs3)s2)cc1,-2,?,i,16,-22,35%
